BoNT-F LC inh – blocks Botulinum neurotoxin F light chain protease. Multiplex microsphere protease cleavage assay, flow cytometry. inhibition, % at 10 µM. hit rate 0.22% among 360,000; in the data active = inhibition above about 35%, passing the limit was not always enough; inconclusive = no clear call, values can overlap the other calls; also: plate controls were buffer without enzyme for full effect and enzyme alone for no effect
Autofluor counter – counter-screen for toxin protease inhibitors: compound fluorescence; compound autofluorescence counterscreen, microsphere flow cytometry; active compounds read high; fluorescence intensity (concentration not given with the values); hit rate 3.1% among 360,000; in the data active = fluorescence intensity above about 16000; inconclusive = no clear call, values can overlap the other calls
BoNT-A LC inh2 – blocks Botulinum neurotoxin A light chain protease; inhibition, % at 10 µM; hit rate 0.17% among 360,000; multiplex microsphere protease substrate cleavage, flow cytometry; also: plate controls were buffer without enzyme for full effect and enzyme alone for no effect
Anthrax LF inh2 – inhibitors of Bacillus anthracis lethal factor protease | hit rate 0.12% among 360,000 | multiplex microsphere protease cleavage assay, LF | inhibition, % at 10 µM | AID 588501 | P15917; also: plate controls were buffer without enzyme for full effect and enzyme alone for no effect
Target sequence (P15917 whole entry, looked up): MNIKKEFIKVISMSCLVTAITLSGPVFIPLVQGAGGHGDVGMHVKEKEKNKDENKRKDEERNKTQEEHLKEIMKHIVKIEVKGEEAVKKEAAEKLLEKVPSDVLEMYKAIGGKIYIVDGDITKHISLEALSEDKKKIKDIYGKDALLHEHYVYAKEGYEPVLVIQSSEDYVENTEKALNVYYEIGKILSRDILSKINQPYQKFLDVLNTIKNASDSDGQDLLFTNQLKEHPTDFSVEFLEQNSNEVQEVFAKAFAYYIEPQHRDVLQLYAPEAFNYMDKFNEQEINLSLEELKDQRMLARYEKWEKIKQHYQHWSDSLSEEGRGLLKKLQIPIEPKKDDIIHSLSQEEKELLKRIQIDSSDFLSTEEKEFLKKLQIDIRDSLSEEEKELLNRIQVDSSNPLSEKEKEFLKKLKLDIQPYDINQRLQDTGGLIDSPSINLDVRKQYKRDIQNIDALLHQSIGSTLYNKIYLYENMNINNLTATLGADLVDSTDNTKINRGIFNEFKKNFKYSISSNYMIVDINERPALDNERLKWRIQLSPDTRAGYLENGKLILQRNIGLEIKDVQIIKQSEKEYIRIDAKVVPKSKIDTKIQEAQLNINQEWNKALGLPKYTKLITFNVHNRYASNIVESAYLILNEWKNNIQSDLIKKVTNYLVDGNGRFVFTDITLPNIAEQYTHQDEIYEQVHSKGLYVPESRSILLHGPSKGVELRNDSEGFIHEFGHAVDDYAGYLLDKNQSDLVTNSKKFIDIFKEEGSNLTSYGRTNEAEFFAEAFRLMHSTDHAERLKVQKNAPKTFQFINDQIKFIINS
PriA SSB inh – inhibitors of Klebsiella pneumoniae PriA binding to SSB C-terminal tail. AlphaScreen SSBct-PriA binding, biotinylated peptide. inhibition, % at 33 µM. hit rate 0.6% among 430,000; in the data active = inhibition mostly above about 37%, no sharp cut-off; inactive = mostly below about 20%;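 also: plate controls were negative control peptide for no effect and reference peptide for full effect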
* = called active by the depositor; i = inactive; ? = inconclusive; . = not tested or not shown. Sampled rows, rich in hits. Any-hit rate of the full collection: about 3.1%. Rule as the data show it, unless noted: active = inhibition above about 30%; inconclusive = no clear call, values can overlap the other calls; inactive = below that.

SMILES | BoNT-F LC inh | Autofluor counter | BoNT-A LC inh2 | Anthrax LF inh2 | PriA SSB inh
CC(C)Cc1cc(C(=O)N2N=C(C(F)F)CC2(O)C(F)F)c2ccccc2n1 (stereo not given) | -12 | 22633* | -10 | 0 | -10
Cc1ccccc1C(=O)Nc1ccccc1C(=O)NCc1ccccc1 | -2 | 21881* | 0 | -3 | -22
COC(=O)CN(C#N)c1nc(OC)nc(N(C)C)n1 | -1 | 17155* | -2 | -1 | -7
O=S(=O)(Nc1ccc(-c2nc3ccccc3o2)cc1)c1ccccc1 | -7 | 23226* | ? | -3 | -2
Cc1ccccc1N(CC(=O)NN=Cc1ccccc1Cl)C(=O)c1ccccc1 | . | . | . | . | -1
CCOC(=O)c1cn2nc(-c3ccc(OCC)cc3)cc2nc1C1CCN(C(=O)OC(C)(C)C)CC1 | -3 | 9697 | 0 | -4 | -6
CCCCCCCCC(=O)NNC(=O)c1c(O)c2ccccc2n(CC)c1=O | 39* | 3940 | 6 | 2 | 2
CN(C)N=Nc1ccc(S(=O)(=O)N2CCSC2C(=O)O)cc1 (stereo not given) | -10 | 25952* | ? | -3 | -20
Cc1ccc(CNC(=O)c2cccc(-n3cnnn3)c2)cc1 | 0 | 23751* | 0 | 0 | 1
CC1=Nc2ccccc2/C1=C\c1nc(-c2ccccc2)oc1O | -120 | 2897 | 21 | -26 | 7
CN=C1SC(CC(=O)Nc2ccc(C(C)=O)cc2)C(=O)N1C (stereo not given) | -13 | 4817 | 0 | 0 | -23
COc1ccc(OCCCC(=O)NCc2ccco2)cc1 | -8 | 10879 | -1 | 1 | -19
CCCCc1nc2ccccc2c(=O)n1-c1ccc(Cl)cc1[N+](=O)[O-] | -1 | 22486* | ? | 0 | 9
COc1ccccc1NC(=O)CN(Cc1ccco1)C(=O)c1cccs1 | 0 | 23213* | 0 | -4 | 4
CCS(=O)(=O)c1cccc(C(=O)Nc2nc3ccc4nc(C)sc4c3s2)c1 | . | . | . | . | -12
CCCCn1c(SCC(=O)Nc2ccc(NC(C)=O)cc2)nc2ccccc2c1=O | 13 | 3719 | 2 | 10 | -1
O=C(NCc1ccc(Cl)cc1)c1ccc(Cn2cc(C(F)(F)F)ccc2=O)cc1 | 4 | 4551 | 0 | -2 | -25
COc1ccc(NC(=O)CC2C(=O)N(c3cccc(OC)c3)C(=O)N2CCC(C)C)cc1 (stereo not given) | -1 | 19759* | 4 | 1 | -9
Fc1ccc2c(c1)C(c1ccc(N3CCOCC3)cc1)=NNC(c1cccs1)=N2 | 3 | 19055* | ? | -2 | 40*
Cn1c(=O)n(C)c2cc(/C=C3/NC(=O)N(Cc4ccccc4)C3=O)ccc21 | 0 | 20142* | 1 | -7 | -20
CN(C)C(=O)c1ccc(NC(=O)c2cncc(Br)c2)cc1 | 7 | 21882* | 3 | 2 | -11
COc1ccc(CCNC(=O)NCCc2ccc3c(c2)CCCN3C)cc1 | . | . | . | . | 50*
O=C(NCc1ccc(C(=O)c2cccs2)s1)Nc1ccccc1Cl | . | . | . | . | 4
COc1cc(NC(=O)CN2CC(c3ccccc3)CC2=O)cc(OC)c1 (stereo not given) | 0 | 5866 | 0 | -5 | 4
CS(=O)(=O)C1CCN(C(=O)C2CCN(S(C)(=O)=O)CC2)CC1 | . | . | . | . | -17
SMILES | BoNT-F LC inh | Autofluor counter | BoNT-A LC inh2 | Anthrax LF inh2 | PriA SSB inh
CCC(=O)N1c2ccccc2NC2=C(C(=O)CCC2)C1c1ccccc1 (stereo not given) | -9 | 8244 | -1 | -3 | -7
COc1ccc(-c2cc3nc(C)cc(C)n3n2)cc1 | -2 | 20324* | 0 | 0 | -9
O=C(O)c1ccncc1Br | . | . | . | . | 0
Cc1cc(C)c(C#N)c(N2CCN(Cc3ccc4c(c3)OCO4)CC2)n1 | ? | 2740 | 0 | -4 | -14
CSc1ccc(/C=N/Nc2ccc(S(=O)(=O)Nc3ccccc3C(=O)O)cc2[N+](=O)[O-])cc1 | . | . | . | . | i
Cc1cc(NC(=O)c2c([N+](=O)[O-])cnn2C)no1 | 0 | 20559* | -1 | 0 | 2
CC(C)CCNC(=O)c1c(N)n(Cc2ccc3c(c2)OCO3)c2nc3ccccc3nc12 | 1 | 10113 | 21 | 5 | 17
O=S(=O)(Nc1ccc(Cc2ccncc2)cc1)c1ccc(Cl)c(Cl)c1 | 2 | 16421* | 0 | -4 | -6
Cc1ccc(OCC(=O)NCCCn2nc(-c3ccc(F)cc3)ccc2=O)c(C)c1 | . | . | . | . | -7
Cc1cc(C)n(CC(O)COCc2ccco2)n1 (stereo not given) | -2 | 23131* | ? | -2 | -10
O=C(NCc1ccccn1)c1cccs1 | -4 | 17079* | ? | -1 | -14
O=C(Nc1cccs1)N1CCC(Oc2ncccc2Cl)CC1 | . | . | . | . | 2
CCOC(=O)N1CCc2c(sc(NC(=O)C3CCCCC3)c2C(N)=O)C1 | . | . | . | . | -7
COCCN(CCOC)C(=O)c1c[nH]c2ccc(S(=O)(=O)N(C)c3ccc(F)cc3)cc2c1=O | 2 | 18595* | 2 | 3 | -21
O=S(=O)(c1ccc(N2CCN(c3ccc(F)cc3)CC2)cc1)N1CCCC1 | -6 | 9751 | 0 | -4 | -10
O=C(Cn1ncccc1=O)N1C2CCC1CC(S(=O)(=O)c1ccccc1)C2 (stereo not given) | . | . | . | . | 88*
CC(C)(C)NC(=O)CSc1cccc2cccnc12 | . | . | . | . | 41
O=C(Cc1c[nH]c2ccccc12)N1CCC(Oc2ncccc2Br)CC1 | . | . | . | . | 6
O=C(CSc1nc2ccc([N+](=O)[O-])cc2[nH]1)NCCc1ccccc1 | 3 | 20820* | 6 | -2 | 6
COc1cccc(C(=O)N2CCN(S(C)(=O)=O)CC2)c1 | 0 | 23027* | -1 | -5 | 0
COc1cccc(C=NNC(=O)CC2C(=O)NN=C2C)c1O (stereo not given) | . | . | . | . | 4
Nc1nnc(SCc2ccc(F)cc2)s1 | -1 | 23088* | ? | 0 | -14
Nc1cc(N)cc(-c2nc3ccccc3[nH]2)c1 | -25 | 2565 | 0 | -13 | 45*
COCCCNC(=O)c1ccc(N2CCCC2)c(NS(=O)(=O)c2ccc(C)cc2)c1 | -6 | 24938* | -3 | 1 | -4
COc1ccc(C)cc1S(=O)(=O)N1C2CCC1CC(SC)C2 (stereo not given) | . | . | . | . | 0
c1ccc(N2CCN(c3c4c(nc5ncnn35)CCC4)CC2)cc1 | 6 | 21815* | 3 | -1 | -1
O=C(c1cc2ncc(Br)cn2n1)N1CCN(C(=O)c2ccco2)CC1 | -6 | 2490 | 0 | -1 | -14
CN(Cc1nc2ccccc2n1C)C(=O)c1cccs1 | -3 | 22484* | -1 | -6 | -10
